Compound activity (PubChem)
Compounds with a hit are over-represented: about 6.9% of the library has one in this group of screens.
NS3h inh CB – HCV NS3 helicase inhibitors, primary screen, biochemical, fluorescence polarization, ChemBridge library; inhibition, % at 100 µM; Hepatitis C virus NS3 helicase; AID 687043, 2013; actives 1.6% (n = 16,000); NS3h Cy5-dT15 DNA binding;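 active = inhibition above the average over every tested compound plus 3 SD, cut at about 40% in these data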
Cy5 interf NS3h – Cy5 fluorescence quenchers or enhancers, artefact control for HCV NS3 helicase inhibitor project, biochemical, ChemBridge library, Cy5 readout | AID 720488, 2013 | actives 6% (n = 16,000) | fluorescence interference ratio at 100 µM | Cy5-dT15 DNA with NS3h, fluorescence interference; actives lie on both sides; signal over control mean, under 1 quenches;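 active = compound fluorescence over control fluorescence at most 0.8, a quencher, or at least a set upper limit, an enhancer; inactive = ratio between 0.8 and the set upper limit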
* hit, by the source's call.

SMILES	NS3h inh CB	Cy5 interf NS3h
O=C1NC(=O)C(=Cc2ccccc2OCCOc2ccccc2)C(=O)N1	30	1
O=C1C(=O)N(c2cccc(Cl)c2)C(c2cccc(F)c2)C1=C(O)c1ccccc1 (stereo unspecified)	4	0.91
CCOc1ccc(NC(=O)c2cc(C(=O)O)ccc2C(=O)O)cc1	1	1.1
O=C(c1nn2c(c1Br)NC(c1cccs1)CC2C(F)(F)F)N1CCCC1 (stereo unspecified)	15	0.51*
O=C1NN(c2ccccc2)C(=O)/C1=C/c1cc([N+](=O)[O-])c(Cl)cc1Cl	39	0.89
O=C(Nc1nnc(COc2ccc(Cl)cc2)s1)c1ccccc1F	23	1
O=C(Nc1ccccc1C(F)(F)F)c1cnn2c(C(F)(F)F)cc(-c3ccccc3)nc12	12	1.1
COc1ccc(NC(=O)CSc2nc3ccccc3s2)c(OC)c1	4	0.63*
O=C(/C=C/c1ccccc1)Nc1ccccc1I	12	0.96
O=C(Nc1nc(-c2cc(Cl)ccc2Cl)cs1)C(Cl)Cl	11	1
CC(C)Cc1ccc(C(C)C(=O)Nc2cccc(O)c2)cc1 (stereo unspecified)	22	0.9
O=c1/c(=C\c2ccc(-c3cccc(Br)c3)o2)sc2nc3ccccc3n12	1	1.1
COc1ccc(C2CC(C(F)(F)F)n3ncc(C(=O)N(C)Cc4ccccc4)c3N2)cc1OC (stereo unspecified)	28	0.6*
Cc1cccc2sc(NC(=O)/C=C\C(=O)O)nc12	-3	0.99
CCC(C)c1ccc(NC(=O)Cc2ccc(Cl)cc2)cc1 (stereo unspecified)	1	1.1
O=C1C(=O)N(c2ccccc2Br)C(=O)N1c1cccc(Cl)c1	19	0.7*
CCOc1ccc(S(=O)(=O)N2CCOCC2)cc1	1	1.1
COc1ccc2nc(SCC(=O)Nc3ccccc3)[nH]c2c1	4	0.95
O=C1C(Cl)=CC(=NS(=O)(=O)c2ccc(Cl)cc2)c2ccccc21	-4	0.87
O=C(COc1cccc2ccccc12)NCCO	15	0.74*
O=C(O)CSCc1cccc([N+](=O)[O-])c1	5	0.7*
O=C(CCCOc1ccc(Cl)cc1Cl)Nc1ncn[nH]1	1	0.97
O=C1c2ccc(-c3nc4ccccc4o3)cc2C(=O)N1c1cccc(-c2nc3ccccc3o2)c1	2	0.99
COc1cc([N+](=O)[O-])cc2c1N=C(c1ccc(Br)cc1)NO2	2	0.97
COc1cccc(C(=O)N2CCN(C3CC4CCC3C4)CC2)c1 (stereo unspecified)	-10	0.68*
SMILES	NS3h inh CB	Cy5 interf NS3h
CC(CNC(=O)c1cccs1)c1ccccc1 (stereo unspecified)	-2	0.99
O=C(COc1ccc([N+](=O)[O-])cc1)Nc1ccc2oc(-c3ccccc3F)nc2c1	2	1
CCOc1cc(C2C3=C(CC(C)(C)CC3=O)NC3=C2C(=O)c2ccccc23)ccc1O (stereo unspecified)	4	1.2*
O=C1c2ccccc2C(=O)N1/N=C\c1c(O)ccc2ccccc12	9	0.62*
C/C(=N/NC(N)=O)C1CC1(C)C(C)(C)C (stereo unspecified)	44*	1
Cc1ccc(OCCOCCOc2ccccc2/C=C2/SC(=S)NC2=O)cc1	6	0.93
CN1C(=O)/C(=C/c2c(Cl)cccc2Cl)SC1=S	-8	0.96
Cc1nc2cc(-c3ccccc3Cl)[nH]n2c(=O)c1Cl	12	1.1
COc1ccc(C2CC(C(F)(F)F)n3ncc(C(=O)NC(C)(C)C)c3N2)cc1 (stereo unspecified)	8	0.69*
COc1cc(C=O)ccc1OC(=O)c1cc(OC)c(OC)c(OC)c1	0	0.67*
CC1=NN(c2ccc(C)c(C)c2)C(=O)/C1=C/c1ccc([N+](=O)[O-])o1	20	0.68*
CCc1nc2ccccc2n1Cc1ccc([N+](=O)[O-])cc1	4	1
COc1ccc(Br)cc1C(=O)Nc1ccc2oc(-c3ccccc3F)nc2c1	-87	1.2*
O=C1/C(=C/c2ccccc2[N+](=O)[O-])SC(=S)N1c1cccc(C(F)(F)F)c1	-2	0.76*
COc1cc(/C=C2\SC(=S)N(C)C2=O)ccc1OC(=O)c1cccc(C)c1	14	1
O=C(/C=C\c1ccccc1)Nc1ccc2c3c(cccc13)CC2	23	0.73*
CC1(C)Cc2c(sc3nc(Nc4ccccc4)n(N)c(=O)c23)CO1	0	0.97
Cc1cccc(-c2nc3cc(NC(=O)COc4ccccc4[N+](=O)[O-])ccc3o2)c1	14	0.52*
COC(=O)c1cc(NC(=O)c2ccc(OCc3ccccc3)cc2)cc(C(=O)OC)c1	-4	0.95
COc1cccc(NC(=O)COc2ccc(C(C)(C)c3ccccc3)cc2)c1	-7	0.93
CCOc1ccccc1NC(=O)CSc1nnc(C)s1	0	0.68*
Cc1ccccc1CNC(=O)CN(c1cccc([N+](=O)[O-])c1)S(=O)(=O)c1ccccc1	18	1.1
O=C(Nc1ccc(-c2nc3ccccc3s2)c(O)c1)c1ccc(-c2cccc([N+](=O)[O-])c2)o1	-61	0.56*
CCOc1ccccc1NC(=O)c1c(NC(=O)C(F)(F)F)sc2c1CCCCC2	33	1.2*
C=CCN1C(=O)/C(=C/c2ccc(N(C)C)cc2)C(=O)NC1=S	34	1.2*
SMILES	NS3h inh CB	Cy5 interf NS3h
Cc1cc(C)c(N2C(=O)NC(=O)C(=Cc3ccoc3)C2=O)c(C)c1	42*	1
O=[N+]([O-])c1ccccc1NC(=NS(=O)(=O)c1ccccc1)c1ccccc1	5	0.99
C/C(C=O)=C\c1ccc(/C=C(C)/C=C2/SC(=S)N(c3ccccc3)C2=O)cc1	-18	1.1
CCc1ccc(NC(=O)c2ccc(-c3ccccc3)cc2)cc1	-7	0.99
COc1ccc(C(=O)N/C(=C\c2ccc(-c3cccc([N+](=O)[O-])c3)o2)C(=O)NCc2ccco2)cc1	22	0.81
CCN(CC)CC(C)C(C)OC(=O)c1ccc(O)cc1 (stereo unspecified)	8	0.93
O=c1[nH]c(=O)n(-c2cccc(C(F)(F)F)c2)c(O)c1C=C1C=CC=N1	27	0.97
CCOc1cc(C(=O)NCc2ccccc2OC)cc(OCC)c1OCC	9	0.93
COc1ccc(Cl)cc1C(=O)Nc1ccc(Nc2ccccc2)cc1	12	0.93
COc1ccc(CCNc2cc(N3CCN(C)CC3)ccc2[N+](=O)[O-])cc1OC	46*	0.98
O=C(c1cnn2c(-c3ccccc3)cc(-c3ccccc3)nc12)N1CCOCC1	9	0.99
CC(=O)c1ccc(NC(=O)c2ccc3c(c2)OCCO3)cc1	-4	0.97
COC(=O)c1ccccc1NC(=O)CN(c1ccc(C)cc1)S(C)(=O)=O	11	0.99
CCc1ccc(N2NC(=O)CC2=O)cc1	10	0.73*
CCOC(=O)c1c(NC(=O)C2CCCCC2)sc(C)c1C	-1	0.91
COc1ccc(-c2cc(C(F)(F)F)n3nc(C(=O)Nc4ccccc4C(F)(F)F)cc3n2)cc1	4	1.1
COc1ccc(Cl)cc1NC(=O)c1ccc([N+](=O)[O-])cc1	14	0.98
